From PubChem BioAssay (Tox21)
Unmarked numbers belong to inactive results. Where a call stands in place of a potency, no number is given. Active and inactive are the calls of the source. Calls follow the shape of the full dose curve.

Molecular target: Gonadotropin-releasing hormone receptor (Homo sapiens) (UniProt P30968)
Assay: Human gonadotropin-releasing hormone receptor (GnRHR) small molecule agonists, calcium flux assay in GnRHR-HEK293 cells (AID 1920063); also: nearly all actives have a fitted effect of over 35% in size
Conditions: calcium flux fluorescence, agonist mode; series mostly up to 57.6 µM
Text: National Center for Advancing Translational Sciences [NCATS]
Division of Preclinical Innovation [DPI]
U.S. Environmental Protection Agency [EPA]
National Institutes of Environmental Health Sciences [NIEHS]
National Toxicology Program [NTP]
U.S. Food and Drug Administration [FDA]
Gonadotropin-releasing hormone receptor (GnRHR) is a G-protein-coupled receptor (GPCR) and acts (through phospholipase C) to increase intracellular inositol trisphosphate and then release intracellular calcium stores. Cell-based GnRHR-Hek293 calcium influx assay is using HEK293 cells that have been genetically engineered to express the human GnRHR, which activity can be measured by calcium signaling. A compound/drug can activate (agonist) GnRHR that can be monitored by levels of intracellular calcium.
GnRHR-HEK293 cells developed by Codex Corp contain human GnRHR reporter gene, which was stably integrated into HEK 293 cells. The compound activation can be detected by fluorescence intensity via calcium flux assay. This cell line has been used to screen the Tox21 10K compound library to identify GnRHR agonists.
GnRHR-Hek293 cells were dispensed at 1500cells/4uL/well in 1536-well black wall/clear bottom plates using a multidrop dispenser. After the assay plates were incubated at a 37 C/5% CO2 incubator for 18 hours, 4 uL of Calcium Dye Solution was added to each well. The plates were incubated at 37 C for 1 hour. For agonist mode, 23 nL of compounds dissolved in DMSO, positive controls or DMSO only was transferred to the assay plate by a pin tool station. The fluorescence intensity in the plates was measured using FDSS 7000EX kinetic plate reader with a filter set of Ex/Em=480/540 for 3 min at 1 sec intervals. Each test compound was measured at 15 concentrations and in triplicates.

Chain of Gonadotropin-releasing hormone receptor (Homo sapiens) (P30968 whole entry, looked up): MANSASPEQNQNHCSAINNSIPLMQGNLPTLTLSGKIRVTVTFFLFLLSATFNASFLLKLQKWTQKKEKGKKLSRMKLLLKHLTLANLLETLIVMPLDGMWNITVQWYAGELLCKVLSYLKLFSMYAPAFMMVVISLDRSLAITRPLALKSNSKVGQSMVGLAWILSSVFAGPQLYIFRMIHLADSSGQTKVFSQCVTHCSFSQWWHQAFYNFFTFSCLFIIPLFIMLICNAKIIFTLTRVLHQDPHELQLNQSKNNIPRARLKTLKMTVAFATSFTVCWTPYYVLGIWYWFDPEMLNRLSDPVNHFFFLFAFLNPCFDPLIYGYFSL

Structure (SMILES) | Potency | activity change
CCCCCC[C@@H](O)C/C=C\CCCCCCCC(=O)OC | inactive | –
O=C1CN(/N=C/c2ccc([N+](=O)[O-])o2)C(=O)N1 | inactive | –
CC(=O)SCC(CC(=O)c1ccc(C)cc1)C(=O)O (stereo not given) | inactive | –
O=C(/C=C/c1ccc([N+](=O)[O-])cc1)c1ccccc1 | inactive | –
C[C@@H](c1ncncc1F)C(O)(Cn1cncn1)c1ccc(F)cc1F (stereo not given in full) | inactive | –
C#C[C@]1(O)CC[C@H]2[C@@H]3[C@H](C)CC4=C(CCC(=O)C4)[C@H]3CC[C@@]21C | inactive | –
CN(C)C(=O)NC1(c2ccccc2)CCN(CC[C@@]2(c3ccc(F)c(F)c3)CN(C(=O)c3ccccc3)CCO2)CC1 | inactive | –
CCOC(=O)[C@@H](C)Oc1ccc(Oc2nc3ccc(Cl)cc3o2)cc1 | inactive | –
COc1cc(C(C)C)c2c(c1)S(=O)(=O)N(COc1cc(=O)n3cccc(OCCN4CCCCC4)c3n1)C2=O | – | -0.424% [at 11.8 µM, hits give high values]
CC(=O)CC(=O)Nc1ccc(S(=O)(=O)O)cc1 | inactive | –
C=CCN(CC=C)CC=C | inactive | –
COc1ccc(NC(=O)CC(C)=O)cc1 | inactive | –
Cc1c(C(=O)O)cccc1[N+](=O)[O-] | inactive | –
O=C(O)CNC(=O)CNC(=O)CNC(=O)CSC(=O)c1ccccc1 | inactive | –
Cc1cccc(O)c1N | inactive | –
NC(N)=NCCN1CCCCCCC1 | – | -0.022% [at 0.217 µM, hits give high values]
COc1ccc(S(=O)(=O)N2C(=O)[C@@](c3ccccc3OC)(N3C[C@H](O)C[C@H]3C(=O)N(C)C)c3cc(Cl)ccc32)c(OC)c1 | inactive | –
CC[C@]12CCCN3CCc4c(n(c5ccccc45)C(=O)C1)[C@@H]32 | inactive | –
O=S(=O)(O)c1cc(S(=O)(=O)O)c2ccc3c(S(=O)(=O)O)cc(S(=O)(=O)O)c4ccc1c2c43 | – | 0.0619% [at 11.8 µM, hits give high values]
CSc1c(Cl)c(Cl)c(Cl)c(Cl)c1Cl | inactive | –

Structure (SMILES) | Potency | activity change
CC(C)c1cccc(C(C)C)c1N1C(=O)c2ccc(O)cc2C1=O | inactive | –
CC(=O)Oc1ccc(C(=C2CCCCC2)c2ccc(OC(C)=O)cc2)cc1 | inactive | –
Nc1nc(N)c2nc(CNc3ccc(C(=O)N[C@@H](CCC(=O)O)C(=O)O)cc3)cnc2n1 | inactive | –
CN(C)CCOc1ccccc1Cc1ccccc1 | inactive | –
O=C(O)C(=O)Cc1ccccc1 | inactive | –
Cc1cc(O)c2c(c1)C(=O)c1cc(O)cc(O)c1C2=O | inactive | –
Cc1cc2c(cc1C(F)(F)F)N(C(=O)Nc1ccc(Oc3cccnc3C)nc1)CC2 | inactive | –
Nc1nc(Cl)nc2c1ncn2[C@H]1C[C@H](O)[C@@H](CO)O1 | inactive | –
Brc1ccccc1-c1ccccc1 | inactive | –
O=C(O)CN(CCOCCOCCN(CC(=O)O)CC(=O)O)CC(=O)O | – | 0.537% [at 0.217 µM, hits give high values]
CC(=O)OCC(=O)[C@@]1(O)[C@H](OC(C)=O)C[C@H]2[C@@H]3CCC4=CC(=O)C=C[C@]4(C)[C@@]3(F)[C@@H](O)C[C@@]21C | inactive | –
COC(C)=O | inactive | –
O=C(OCC(COC(=O)c1cccnc1)(COC(=O)c1cccnc1)COC(=O)c1cccnc1)c1cccnc1 | inactive | –
Cc1ccc2ccc(Cl)cc2n1 | inactive | –
CN(C)C(=O)Oc1cccc([N+](C)(C)C)c1 | inactive | –
N#CCCNCCC#N | inactive | –
[O-][n+]1ccccc1SSc1cccc[n+]1[O-] | – | 17.2% [at 11.8 µM, hits give high values]
CC1=C(CC(=O)O)c2cc(F)ccc2/C1=C\c1ccc(S(C)(=O)=O)cc1 | inactive | –
ClC(Cl)Cl | inactive | –
CNc1ncnc2nc[nH]c12 | inactive | –
